Bioassay records (PubChem BioAssay)
AMA1-RON2 inh: inhibitors of Plasmodium falciparum AMA1-RON2 interaction | AlphaScreen AMA1-biotinylated RON2 peptide binding | Potency, µM (top dose mostly 58.2 µM), for inactives: at the top dose activity change, negative = inhibition, hits mostly inhibitors | 0.2% of 360,000 active | AID 720542;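 note: 0% = vehicle wells and -100% = peptide control; nearly all actives have a fitted effect of over 45% in size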
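AMA1 (3D7) with his tag at 25 nM final met compounds first, then biotinylated RON2 peptide at 25 nM; detection used donor plus acceptor beads, 10 µg/mL apiece, read by AlphaScreen after 30 min at room temperature.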
Pf growth 96h: inhibits malaria parasite growth, 96 h; 6.9% of 320,000 active; Potency, µM (highest dose often 28.7 µM), without a hit: top-dose activity change, negative = inhibition, actives largely listed as inhibitors; AID 504834; P. falciparum luciferase reporter growth, 96 h; note: % is set by controls: 0 for no effect and ±100 for the full control effect
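96 h incubation, 37 C, 5% CO2, of luciferase-reporter P. falciparum-infected RBCs (2% hematocrit, 0.05% parasitemia final) with test compounds; endpoint luminescence.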
SARS PLpro yeast: inhibitors of SARS-CoV papain-like protease in yeast | S. cerevisiae expressing SARS-CoV PLpro, growth rescue | Potency, µM (series often up to 32.9 µM), without a hit: top-dose activity, positive = growth rescue, hits mostly activators | 0.19% of 330,000 active | AID 485353; calls by dose curve; note: 0% is about no effect; nearly all actives have a fitted effect of over 55% in size
NS1 inh: inhibitors of influenza NS1 protein function. 0.4% of 270,000 active. Potency, µM (series often up to 46.1 µM), inactives show at the top dose activity, positive = more growth; calls by dose curve; note: actives are rising curves; nearly all actives have a fitted effect of over 50% in size
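OD600 was taken as the measure of yeast growth restored by compound in an NS1-expressing S. cerevisiae strain. Cells had been washed out of glucose medium and diluted 1:100 into galactose -URA medium, pH 6.0.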
Pf growth 48h: inhibits P. falciparum growth in the first generation, 48 h. P. falciparum luciferase growth in erythrocytes, 48 h. Potency, µM (series often up to 28.7 µM), inactives show at the top dose activity change, negative = inhibition, most hits filed as inhibitors. 5.9% of 310,000 active. AID 504832; note: % is set by controls: 0 for no effect and ±100 for the full control effect
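First compound was added to culture medium, then infected red cells at 0.1% parasitemia and 2% hematocrit (final). After incubation at 37 C under 5% CO2, luciferase detection reagent was dispensed and light output recorded.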
HCV inhibitor: inhibitors of hepatitis C virus infection; 3.4% of 340,000 active; Potency, µM (doses to about 41.8 µM), without a hit: at the highest dose activity change, negative = inhibition, actives largely listed as inhibitors; AID 651820; Huh7.5.1 HCVcc-Cre infection, luciferase reporter, 44 h; note: % is set by controls: 0 for no effect and ±100 for the full control effect
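After 44 h co-culture of compound, cells and HCVcc-Cre (~0.5 moi), substrate is added for 15 min at room temperature and luciferase measured over 15 sec. Cells were seeded at 1,000/well and pre-cultured 4 h.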
Numbers without * were called inactive; i = inactive; ? = inconclusive; / = no result shown. In the library only some 12% were active in any assay of this set; here they are far more common. Unless noted, calls come from the whole dose curve; as a rule, active = well fitted curve in the direction sought with a large enough effect; inconclusive = small, poorly fitted or top-dose-only effect, or another doubt; inactive = no such curve, though single readings can be large; an effect the other way counts as inactive or inconclusive. Potency is the fitted concentration of half-maximal effect.

SMILES | AMA1-RON2 inh | Pf growth 96h | SARS PLpro yeast | NS1 inh | Pf growth 48h | HCV inhibitor
O=c1[nH]c2cc3c(cc2cc1CN(Cc1ccccc1)Cc1nnnn1Cc1ccco1)OCCO3 | -4% | / | 10% | -15% | ? | ?
CC12CCC(c3c(C(=O)O)nn(-c4ccc(F)cc4)c31)C2(C)C (configuration not stated) | 0% | / | -2% | 0% | -2% | 5%
COc1ccccc1CCNS(=O)(=O)CCNC(=O)c1ccc2c(c1)OCO2 | -13% | -3% | -1% | / | 8% | 6%
COc1ccc(-c2nn(-c3ccccc3)cc2/C=N/O)cc1 | -6% | 6% | -1% | -7% | ? | -5%
CN(C)c1ccc(N=c2sc3ccccc3n2C)cc1 | 24µM* | ? | -17% | 5% | / | -4%
CCN(Cc1ccccc1)C(=O)CCS(=O)(=O)c1cc2c(cc1Cl)NC(=O)CO2 | 13% | ? | -1% | 2% | -18% | 3%
COc1ccc([C@H]2N[C@]3(CCCN(Cc4ccccc4)C3=O)[C@H]3C(=O)N(Cc4ccccc4)C(=O)[C@@H]23)cc1 | -1% | / | / | / | / | /
Cc1cc(Br)ccc1NC(=O)CN(C)C(=O)CSCc1ccccc1 | 94% | 1% | 1% | / | 8% | 13%
O=C(N/N=C/c1cccnc1)c1cc(-c2ccccc2OCc2ccccc2)n[nH]1 | 47% | ? | -2% | 10% | 10µM* | ?
COC(=O)C(NC(=O)c1ccccc1)=C(C)C | 6% | 4.1µM* | 5% | 2% | 8% | -17%
CCC1(C)N=C(c2ccc3c(c2)OCO3)CC(c2ccccc2O)N1 (configuration not stated) | -3% | / | -26% | -5% | 4.7µM* | ?
O=[N+]([O-])c1cccc(CSc2nnc(Cc3ccccc3)n2-c2ccc(F)cc2)c1 | -1% | ? | 0% | -1% | ? | -1%
CC1=NN(c2cccc(C(=O)O)c2)C(=O)/C1=C\C=C/c1ccccc1 | 11% | -11% | -6% | / | ? | ?
COc1cc2c(cc1NC(=O)CSc1nccn1C)oc1ccccc12 | ? | 21% | -37% | -24% | 83% | 2.8µM*
CC(CCc1ccc(O)cc1)NCCc1ccc(O)c(O)c1 (configuration not stated) | ? | 1.5µM* | / | 6% | ? | ?
CN(C)c1ccc(N=Nc2cccc3ccoc23)cc1 | 14µM* | 203% | -4% | -19% | i | -16%
COc1ccc(OC)c2[nH]c(C(=O)N/N=C/c3ccccc3O)cc12 | 52% | ? | 3% | -5% | / | 3.2µM*
Cc1cc(=O)oc(C)c1C(=O)Nc1cccc(F)c1 | -10% | -6% | 0% | 5% | 0% | 8%
O=C(c1ccccc1)c1c(-c2ccccc2)[nH]n(-c2ccccc2)c(=O)c1=O | 8% | / | / | / | / | 6%
COc1ccc(-n2nc3c(N4CCC(C(=O)NCCc5ccccc5C)CC4)nnc(C)c3c2C)cc1 | -2% | -1% | -2% | 7% | -11% | ?
CN(C)S(=O)(=O)c1ccc(N2CCCC2)c(C(=O)N2CCC(C(N)=O)CC2)c1 | -12% | ? | 0% | / | 3% | ?
CC(C(=O)N(C)c1ccccc1)N1CCN(C(=O)c2ccccc2)CC1 (configuration not stated) | 31% | 1% | 2% | 1% | 20% | 24%
O=C(c1cnc2ccc3ccccc3c2c1)c1cc(F)ccc1O | -19% | ? | -1% | -28% | 3.7µM* | 5.6µM*
CC(C)C1OC(c2cccc(NC(=O)c3cccs3)c2)OCC1(C)C (configuration not stated) | -2% | ? | -7% | / | 1.9µM* | ?
C#Cc1ccc(C(=O)Nc2ccc(N3CCC(C)CC3)c(C(N)=O)c2)cc1 | -1% | ? | 0% | / | 1.9µM* | -22%
SMILES | AMA1-RON2 inh | Pf growth 96h | SARS PLpro yeast | NS1 inh | Pf growth 48h | HCV inhibitor
Cc1ccc(CNC(=O)CC2(CC3=NS(=O)(=O)c4ccccc4N3)CCCC2)cc1 | -4% | 12µM* | 15% | -21% | ? | 11µM*
CCCCn1c(N)c(N(CCOC)C(=O)c2cccc(S(=O)(=O)N(C)c3ccc(C)cc3)c2)c(=O)[nH]c1=O | 2% | 9.3µM* | / | / | 6.6µM* | 6%
CCC(C)n1c(SCC(=O)Nc2cc(C)on2)nc2ccccc2c1=O (configuration not stated) | -3% | ? | -1% | -13% | ? | ?
CC(=O)/C(=C\N(C)C)Sc1ccc(Cl)cc1 | -11% | ? | 0% | 2% | ? | -6%
CN1C(=O)c2ccc(S(=O)(=O)c3ccc(C(=O)O)cc3)cc2C1=O | 5% | 30% | 9% | 1% | 17% | 15%
COC1=C(Nc2ccccc2)C(=O)c2ccccc2C1=O | 10µM* | 1.9µM* | 7% | -11% | 5.9µM* | ?
CCn1cc(S(=O)(=O)NCCc2ccc(OC)c(OC)c2)cn1 | 0% | 86% | 3% | 2% | 5% | -3%
Cc1cccc(C)c1NC(=O)Cn1c(CN2CCCCC2)nc2ccccc2c1=O | 11% | 131% | 8% | -7% | 15µM* | 1%
Cc1ccc(C(=O)NNC(=O)c2ccc(-n3cncn3)c([N+](=O)[O-])c2)cc1 | 9% | -24% | -3% | / | ? | -13%
CCOc1ccc(C(=O)Nc2ccc3nc(N4CCN(CC)CC4)cc(C)c3c2)cc1 | -4% | 18% | 0% | 5% | 2.3µM* | ?
CCOc1ccc(NC(=O)C[n+]2ccc(N(C)C)cc2)cc1 | -5% | ? | -7% | 12% | 0.66µM* | 13%
Cn1c(N)c(C(=O)COC(=O)COc2ccc(Cl)cc2Cl)c(=O)n(C)c1=O | -9% | / | 9% | / | / | 10%
Cc1nnc(NC(=O)CSc2nnc3ncccn23)s1 | 17% | -3% | 1% | -1% | 2% | 26%
CCN1C(=O)/C(=C2/C=Cc3ccccc3N2CC)SC1=S | 10µM* | ? | 0% | / | 0% | -18%
NC(=O)c1cc([N+](=O)[O-])c(Cl)cc1NCc1ccccn1 | 76% | 73% | -9% | / | ? | ?
Cc1nn(-c2ccc(Cl)cc2)c(Cl)c1/C=N/NC(=O)c1ccc(NS(=O)(=O)c2cccs2)cc1 | 80% | / | / | / | / | ?
Cc1ccc(/C=C/C(O)=C2/C(=O)N(C)C3(C)CC2c2ccccc2O3)cc1 (configuration not stated) | 14% | 12% | -22% | -75% | 12µM* | ?
O=C1c2ccsc2SCCN1Cc1c(F)cccc1Cl | 6% | ? | 2% | -5% | / | -17%
